The values that follow come from PubChem BioAssay (NCI).

The panel holds about 83,000 compounds, 20% with a hit somewhere; the sample as a whole holds those more often.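 Single-dose data. Exposure time 48 hours. Values below 10 considered active.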 Values without a mark were called inactive. Activity calls are given as the source filed them.

Holding throughout (assay): NCI-60 one-dose screen, 48 h (100 = growth as untreated, 0 = no growth, -100 = all killed)
Holding throughout (conditions): 10 µM

Assay [1] has as its system NCI-H23 lung.
In assay [2] the test system is NCI-H226 lung.
For assay [3], the system named is NCI-H322M lung.
Assay [4] deals with HOP-62 NSCLC.
Assay [5] has as its system NCI-H460 lung.
Assay [6] relates to NCI-H522 lung.
In assay [7] the test system is A549/ATCC NSCLC.
For assay [8], the system named is 786-0 renal.
The test system of assay [9] is COLO 205 colon.
The subject of assay [10] is DU-145 prostate.

With `CCN(CC)CCC(=O)Nc1cccc2c1C(=O)c1c(c(O)c3ccccc3c1O)C2=O`, the growth in assay [1] was 62%; in assay [2] it was 29%; in assay [3], 56.7%; in [4] it was 47.9%; in assay [5], 15.5%; in [6], 46.4%. Further, the growth in [7] is 33.7%; in [8] it was 4.91% (active); in [9] it was 51.3%; in assay [10], 51.2%.
Regarding `COc1ccc2c(c1)C(=O)c1c-2c(=O)n(CCCN(C)C)c2cc(OC)c(OC)cc12`, the growth is 48.8% in assay [1]; 70.5% in assay [2]; 80% in assay [3]; 51.4% in [4]; 10.9% in assay [5]; 56.5% in assay [6]. Further, the growth in assay [7] was 56.3%; in assay [8], 71.8%; in [9], 100%; in assay [10], 26.9%.
For `N=c1c2c(-c3ccccc3)c(-c3ccccc3)n(Cc3ccccc3)c2ncn1CCCO`, the growth in assay [1] was 45.7%; in assay [2], 46.1%; in [3], 34.4%; in [4], 52.9%; in [5], 8.17% (active); in [6], 27.8%. The growth in assay [7] is 17.3%; in [8], 48.3%; in assay [9], -5.84% (active); in [10], 34.5%.
Turning to `C/C(N)=C(\C#N)C(=O)c1ccccc1`, the growth in assay [1] is 104%; in assay [2], 98%; in assay [3], 107%; in assay [4] it was 105%; in assay [5], 103%; in [6], 96.6%. The growth in assay [7] was 97.6%; in assay [8], 106%; in [9], 105%; in assay [10] it was 110%.
As for `Nc1cc2c(cc1Cl)-c1ccc([N+](=O)[O-])cc1/C2=N\O`, the growth was 83.4% in assay [1]; 93.3% in assay [2]; 50.1% in assay [3]; 111% in assay [4]; 48.8% in assay [5]; 69.8% in assay [6]. For the same molecule, the growth in assay [7] is 59.2%; in [8], 90.8%; in assay [9], 109%; in assay [10], 63%.
For `CCCCCCCCN(CCCCCCCC)CCCCCCCCCN1CCCc2cc(OC)ccc21`, the growth in assay [1] was 63.4%; in assay [2] it was 89.7%; in assay [3] it was 95.5%; in assay [4], 85%; in assay [5], 102%; in assay [6] it was 79.4%. Moreover, the growth in assay [7] is 97.2%; in assay [8] it was 98.3%; in assay [9], 87.8%; in assay [10], 105%.
On to `O=C1N=NC2=C1c1c3ccccc3c(O)n1CC2`, for which the growth is 96.7% in [1]; 105% in assay [2]; 98.9% in assay [3]; 91.6% in assay [4]; 110% in assay [5]; -36.3% (active) in [6]. The growth was 45.1% in [7], 101% in [8], 129% in assay [9] and 121% in [10].
On to `O=C(Nc1cccc(-n2cc(-c3ccncc3)c(-c3cc(O)cc(Cl)c3)n2)c1)Nc1ccc(Cl)c(C(F)(F)F)c1`, for which the growth is 10.5% in assay [1]; 41.2% in assay [2]; 45% in assay [3]; 8.99% (active) in assay [4]; 3.75% (active) in assay [5]; -16% (active) in [6]. The growth in assay [7] is 8.81% (active); in [8], -29.8% (active); in assay [9], 63.4%; in assay [10], 18.7%.
For `Cc1nc2c(c(=O)[nH]1)OCN(Cc1ccccc1)C2`, the growth in [1] was 100%; in [2], 103%; in assay [3] it was 105%; in [4] it was 107%; in assay [5], 110%; in [6], 111%. The growth in assay [7] was 112%; in [8], 101%; in assay [9], 112%; in assay [10] it was 108%.
In the case of `C[C@@H]1C=C2C(=O)O[C@@H]3CC[C@H](C1)[C@]23O`, the growth in assay [1] was 80.6%; in assay [2], 106%; in assay [3], 82.5%; in assay [4] it was 71.7%; in [5] it was 80.9%; in assay [6] it was 2.22% (active). Moreover, the growth in assay [7] was 67.1%; in assay [8] it was 103%; in [9], 74%; in assay [10] it was -25.9% (active).
As to `O=C(Nc1cccc(-n2cc(-c3ccncc3)c(-c3cc(O)cc(Cl)c3)n2)c1)c1cc(C(F)(F)F)cc(C(F)(F)F)c1`, the growth in assay [1] was 42.7%; in [2] it was 96%; in [3], 74.1%; in [4], 58.3%; in [5], 19.9%; in assay [6] it was 17.8%. Moreover, the growth in [7] was 27.3%; in assay [8], 55.1%; in [9], 38.7%; in assay [10], 62.1%.
As to `CC(=O)c1cc(Br)ccc1O`, the growth is 105% in assay [1]; 101% in assay [2]; 127% in assay [3]; 118% in [4]; 105% in [5]; 87.4% in [6]. Besides, the growth in [7] is 107%; in assay [8] it was 104%; in [9] it was 121%; in [10] it was 114%.
Regarding `Cc1ccc(C)c(C(O)(c2cc(C)ccc2C)C2(O)CCCCC2)c1`, the growth in assay [1] is 88.5%; in assay [2], 82.7%; in assay [3] it was 104%; in assay [4], 112%; in [5], 95.7%; in assay [6] it was 61.4%. Besides, the growth was 92.9% in assay [7], 90.6% in [8], 96.7% in [9] and 104% in assay [10].
Take `CC(C)(C)NC/C(=C\c1ccccc1)C(=O)c1ccccc1`: the growth was 12.4% in [1]; 49.1% in [2]; 63.3% in [3]; 26.5% in assay [4]; 8.72% (active) in [5]; -92.5% (active) in assay [6]. Further, the growth in assay [7] is 30.1%; in [8], -41.6% (active); in assay [9] it was -74.1% (active); in [10], 21.8%.
